# PubChem BioAssay
# Unmarked numbers belong to inactive results. No rule for the calls is given here. Where a SMILES comes first, the peptide text is derived from it. The star is where a group is joined. Boc = CC(C)(C)OC(=O)*
# System: Botulinum neurotoxin type F light chain protease (Clostridium botulinum)
# Assay: Botulinum neurotoxin type F light chain protease inhibition, multiplex microsphere flow cytometry, validation set (AID 588459)
# Conditions: multiplex microsphere protease substrate cleavage assay, at 10 µM, stronger effect = higher value
row,SMILES,inhibition [%]
1,CCC(C)NCCOCCOc1ccc(Cl)c2ccccc12 (stereo not drawn),-2.3
2,Fc1cccc(Cc2noc(CN3CCN(c4cnccn4)CC3)n2)c1,3.7
3,O=c1c(-c2ccccc2)c(O)c2cccc3c2n1CCC3,3.3
4,O=S(=O)(CCc1nc2ccccc2[nH]1)c1ccc(Cl)cc1,3
5,CC(=O)OCC(=O)[C@@]1(OC(C)=O)[C@@H](C)C[C@H]2[C@@H]3C[C@H](F)C4=CC(=O)C=C[C@]4(C)[C@@]3(F)[C@@H](O)C[C@@]21C,1.6
6,CCc1cc(=O)oc2cc(C)c(CN3CCCC(C)C3)c(O)c12 (stereo not drawn),3.9
7,CCN1C(=O)C(CC(=O)Nc2ccc(F)cc2)N(Cc2ccco2)C1=S (stereo not drawn),-2.9
8,C=CCNC(=O)c1ccc(-c2cccc([N+](=O)[O-])c2)o1,-1.3
9,C=C(C)C(=O)Nc1ccc(NC(C)C)cc1,0.4
10,COc1ccccc1C(CCN(Cc1ccccc1)C(C)=O)c1ccco1 (stereo not drawn),-6.5
11,c1ccc2c(CC3=NCCN3)cccc2c1,-3.3
12,O=C(OCCN1CCOCC1)c1cccs1,-2.8
13,CCOc1ccc(NC(=O)N[C@@H](CCSC)C(=O)OC)cc1,-0.6
14,Cc1ccccc1OCC(O)CN1CCN(C)CC1 (stereo not drawn),1
15,Cc1ccc(C(=O)Nc2ccccc2C(=O)NC(C(=O)O)C(C)C)cc1 (stereo not drawn),4.4
16,Cc1cccc(CN2CCN(C(c3ccccc3)c3ccc(Cl)cc3)CC2)c1 (stereo not drawn),-0.2
17,CCN(CC)Cc1c[nH]c2c(C(=O)OC)cccc12,-0.7
18,C[C@]12CC[C@@H]3c4ccc(OS(=O)(=O)O)cc4CC[C@H]3[C@@H]1CCC2=O,-0.1
19,Nc1nc2ccc(OC(F)(F)F)cc2s1,0.4
20,NC(N)=NC(N)=Nc1ccc2ccccc2c1,3.6

row,SMILES,inhibition [%]
1,CC(C)(C)OC(=O)N1CCCC1C(=O)NC(Cc1ccccc1)C(=O)O (stereo not drawn) (Boc-Pro-Phe-OH; configuration not given here),-2.1
2,O=c1oc2c(CN3CCCCC3)c(O)ccc2c2c1CCCCC2,4.3
3,O=C(NCCCCCc1nc2ccccc2[nH]1)c1ccccc1Cl,1.4
4,c1coc(-c2nnc3n2C2(CCCC2)Cc2ccccc2-3)c1,2.5
5,CCOC(=O)/C=C1\NC(C)(C)Cc2cc(OC)c(OC)cc21,0.2
6,O[C@@H](CNC[C@H](O)c1ccccc1)c1ccccc1,3.9
7,COc1ccc(C(=O)COc2ccc(F)cc2)c(O)c1,1
8,COc1ccc(NC(=O)N2CCCCC2c2cccnc2)cc1 (stereo not drawn),2.7
9,C[C@@H]1C[C@H](Nc2ccccc2)c2ccccc2N1C(=O)c1cccnc1,1
10,O=c1cc(CN2CCN(c3cccc(Cl)c3)CC2)c2cc(O)c(-c3ccccc3)cc2o1,-1.3
11,CC(=O)c1c[nH]c2ccc(C)cc2c1=O,-1.7
12,CC(C)OC(=O)c1ccc(NC(=O)c2cncc(Br)c2)cc1,-2.9
13,Cc1cccc2c(C(=O)O)cc(-c3cccnc3)nc12,-2.3
14,CCCCOC(=O)c1ccc(N)cc1,3.6
15,COc1cc(/C=C/C(=O)N2CCCC2)cc(OC)c1OC,-1.5
16,C[N+](C)(C)CCOP(=O)(O)OP(=O)([O-])OC[C@H]1O[C@@H](n2ccc(N)nc2=O)[C@H](O)[C@@H]1O,6
17,COc1cccc2c1C(=O)O/C2=C/c1ccc2c(c1)OCO2,-0.9
18,NS(=O)(=O)c1cc2c(cc1Cl)NC(C1C[C@H]3C=C[C@@H]1C3)NS2(=O)=O (stereo partly drawn),1.4
19,Cc1csc(CCc2nc(C)cs2)n1,1.4

# Target: Botulinum neurotoxin type A (Clostridium botulinum) (UniProt P0DPI0)
# Assay: BoNT/A light chain protease inhibitors, biochemical, multiplex microsphere flow cytometry, validation set (AID 588460)
# Conditions: at 10 µM, stronger effect = higher value
# Sequence of Botulinum neurotoxin type A (Clostridium botulinum) (P0DPI0 whole entry, looked up): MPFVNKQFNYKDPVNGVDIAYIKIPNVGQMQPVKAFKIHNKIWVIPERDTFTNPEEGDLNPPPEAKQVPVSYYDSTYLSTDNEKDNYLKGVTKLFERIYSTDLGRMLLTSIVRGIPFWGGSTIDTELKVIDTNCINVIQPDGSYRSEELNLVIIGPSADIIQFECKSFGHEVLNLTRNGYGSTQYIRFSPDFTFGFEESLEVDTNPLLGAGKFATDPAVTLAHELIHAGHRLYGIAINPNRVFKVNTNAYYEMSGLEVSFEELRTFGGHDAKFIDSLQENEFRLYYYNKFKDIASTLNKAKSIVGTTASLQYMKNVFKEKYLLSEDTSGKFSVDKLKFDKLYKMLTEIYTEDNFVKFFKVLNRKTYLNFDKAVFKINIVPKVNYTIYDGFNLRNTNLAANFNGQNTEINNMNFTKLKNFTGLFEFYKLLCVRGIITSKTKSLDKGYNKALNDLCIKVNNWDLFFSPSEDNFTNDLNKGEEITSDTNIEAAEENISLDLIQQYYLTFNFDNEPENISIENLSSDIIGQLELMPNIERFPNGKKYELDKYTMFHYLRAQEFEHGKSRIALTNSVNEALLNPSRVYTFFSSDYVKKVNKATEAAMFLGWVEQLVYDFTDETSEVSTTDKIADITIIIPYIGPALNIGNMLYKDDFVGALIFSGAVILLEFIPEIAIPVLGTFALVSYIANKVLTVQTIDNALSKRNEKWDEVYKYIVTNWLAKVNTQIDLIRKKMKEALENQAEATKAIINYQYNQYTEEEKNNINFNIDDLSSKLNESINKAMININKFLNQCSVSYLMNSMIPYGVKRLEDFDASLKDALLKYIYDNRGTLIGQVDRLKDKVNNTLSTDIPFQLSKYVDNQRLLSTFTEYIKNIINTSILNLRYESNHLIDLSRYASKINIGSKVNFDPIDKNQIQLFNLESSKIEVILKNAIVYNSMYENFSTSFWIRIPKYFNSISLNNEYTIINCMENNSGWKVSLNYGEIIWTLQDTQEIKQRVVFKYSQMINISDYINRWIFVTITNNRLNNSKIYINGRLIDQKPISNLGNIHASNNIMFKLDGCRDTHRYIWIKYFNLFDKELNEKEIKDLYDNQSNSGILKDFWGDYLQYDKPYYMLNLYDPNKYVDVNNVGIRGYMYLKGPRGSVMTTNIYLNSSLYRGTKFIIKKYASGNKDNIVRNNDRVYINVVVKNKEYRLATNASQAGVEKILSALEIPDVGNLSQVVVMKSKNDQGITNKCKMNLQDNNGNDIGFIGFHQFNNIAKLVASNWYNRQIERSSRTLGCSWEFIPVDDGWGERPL
row,SMILES,inhibition [%]
1,CCC(C)NCCOCCOc1ccc(Cl)c2ccccc12 (stereo not drawn),1.8
2,Fc1cccc(Cc2noc(CN3CCN(c4cnccn4)CC3)n2)c1,-1.3
3,O=c1c(-c2ccccc2)c(O)c2cccc3c2n1CCC3,0.8
4,O=S(=O)(CCc1nc2ccccc2[nH]1)c1ccc(Cl)cc1,-0.3
5,CC(=O)OCC(=O)[C@@]1(OC(C)=O)[C@@H](C)C[C@H]2[C@@H]3C[C@H](F)C4=CC(=O)C=C[C@]4(C)[C@@]3(F)[C@@H](O)C[C@@]21C,0.4
6,CCc1cc(=O)oc2cc(C)c(CN3CCCC(C)C3)c(O)c12 (stereo not drawn),-0.1
7,CCN1C(=O)C(CC(=O)Nc2ccc(F)cc2)N(Cc2ccco2)C1=S (stereo not drawn),-2.8
8,C=CCNC(=O)c1ccc(-c2cccc([N+](=O)[O-])c2)o1,-0.6
9,C=C(C)C(=O)Nc1ccc(NC(C)C)cc1,-0.8
10,COc1ccccc1C(CCN(Cc1ccccc1)C(C)=O)c1ccco1 (stereo not drawn),-1.3
11,c1ccc2c(CC3=NCCN3)cccc2c1,-2.2
12,O=C(OCCN1CCOCC1)c1cccs1,-0.9
13,CCOc1ccc(NC(=O)N[C@@H](CCSC)C(=O)OC)cc1,-1.8
14,Cc1ccccc1OCC(O)CN1CCN(C)CC1 (stereo not drawn),-0.4
15,Cc1ccc(C(=O)Nc2ccccc2C(=O)NC(C(=O)O)C(C)C)cc1 (stereo not drawn),0.5
16,Cc1cccc(CN2CCN(C(c3ccccc3)c3ccc(Cl)cc3)CC2)c1 (stereo not drawn),-2
17,CCN(CC)Cc1c[nH]c2c(C(=O)OC)cccc12,0.3
18,C[C@]12CC[C@@H]3c4ccc(OS(=O)(=O)O)cc4CC[C@H]3[C@@H]1CCC2=O,-0.2
19,Nc1nc2ccc(OC(F)(F)F)cc2s1,-0.1
20,NC(N)=NC(N)=Nc1ccc2ccccc2c1,1

row,SMILES,inhibition [%]
1,CC(C)(C)OC(=O)N1CCCC1C(=O)NC(Cc1ccccc1)C(=O)O (stereo not drawn) (Boc-Pro-Phe-OH; configuration not given here),-0.8
2,O=c1oc2c(CN3CCCCC3)c(O)ccc2c2c1CCCCC2,0.5
3,O=C(NCCCCCc1nc2ccccc2[nH]1)c1ccccc1Cl,0.3
4,c1coc(-c2nnc3n2C2(CCCC2)Cc2ccccc2-3)c1,-1.4
5,CCOC(=O)/C=C1\NC(C)(C)Cc2cc(OC)c(OC)cc21,-0.4
6,O[C@@H](CNC[C@H](O)c1ccccc1)c1ccccc1,1.5
7,COc1ccc(C(=O)COc2ccc(F)cc2)c(O)c1,-1.3
8,COc1ccc(NC(=O)N2CCCCC2c2cccnc2)cc1 (stereo not drawn),0.7
9,C[C@@H]1C[C@H](Nc2ccccc2)c2ccccc2N1C(=O)c1cccnc1,1
10,O=c1cc(CN2CCN(c3cccc(Cl)c3)CC2)c2cc(O)c(-c3ccccc3)cc2o1,-1.5
11,CC(=O)c1c[nH]c2ccc(C)cc2c1=O,-0.6
12,CC(C)OC(=O)c1ccc(NC(=O)c2cncc(Br)c2)cc1,-0.1
13,Cc1cccc2c(C(=O)O)cc(-c3cccnc3)nc12,-0.5
14,CCCCOC(=O)c1ccc(N)cc1,-1.1
15,COc1cc(/C=C/C(=O)N2CCCC2)cc(OC)c1OC,0.4
16,C[N+](C)(C)CCOP(=O)(O)OP(=O)([O-])OC[C@H]1O[C@@H](n2ccc(N)nc2=O)[C@H](O)[C@@H]1O,0.6
17,COc1cccc2c1C(=O)O/C2=C/c1ccc2c(c1)OCO2,-0.8
18,NS(=O)(=O)c1cc2c(cc1Cl)NC(C1C[C@H]3C=C[C@@H]1C3)NS2(=O)=O (stereo partly drawn),1
19,Cc1csc(CCc2nc(C)cs2)n1,0.2
